We go through nine compounds from PubChem BioAssay.

A short description of experiment [1]: reducers of endogenous Her2 protein level, primary screen, SKBR3 breast tumor cells, AlphaScreen, ATP viability (AID 461;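 active = Her2 level under about 52% in both replicate screens, with viability over 70% of control, limit read from the data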;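 as to Her2 level: lower value means less Her2 protein in the cells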;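 as to viability: percent of carrier control wells set as 100% viability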). As to conditions: 18-24 h, measured here: SKBR3 viability, ATP luminescence, at 10 µM.
Experiment [2] deals with Receptor tyrosine-protein kinase erbB-2 (Homo sapiens) (UniProt P04626). Described as above. Particulars: 18-24 h, at 10 µM, stronger effect = lower value.
Receptor tyrosine-protein kinase erbB-2 (Homo sapiens), sequence (P04626 whole entry, looked up): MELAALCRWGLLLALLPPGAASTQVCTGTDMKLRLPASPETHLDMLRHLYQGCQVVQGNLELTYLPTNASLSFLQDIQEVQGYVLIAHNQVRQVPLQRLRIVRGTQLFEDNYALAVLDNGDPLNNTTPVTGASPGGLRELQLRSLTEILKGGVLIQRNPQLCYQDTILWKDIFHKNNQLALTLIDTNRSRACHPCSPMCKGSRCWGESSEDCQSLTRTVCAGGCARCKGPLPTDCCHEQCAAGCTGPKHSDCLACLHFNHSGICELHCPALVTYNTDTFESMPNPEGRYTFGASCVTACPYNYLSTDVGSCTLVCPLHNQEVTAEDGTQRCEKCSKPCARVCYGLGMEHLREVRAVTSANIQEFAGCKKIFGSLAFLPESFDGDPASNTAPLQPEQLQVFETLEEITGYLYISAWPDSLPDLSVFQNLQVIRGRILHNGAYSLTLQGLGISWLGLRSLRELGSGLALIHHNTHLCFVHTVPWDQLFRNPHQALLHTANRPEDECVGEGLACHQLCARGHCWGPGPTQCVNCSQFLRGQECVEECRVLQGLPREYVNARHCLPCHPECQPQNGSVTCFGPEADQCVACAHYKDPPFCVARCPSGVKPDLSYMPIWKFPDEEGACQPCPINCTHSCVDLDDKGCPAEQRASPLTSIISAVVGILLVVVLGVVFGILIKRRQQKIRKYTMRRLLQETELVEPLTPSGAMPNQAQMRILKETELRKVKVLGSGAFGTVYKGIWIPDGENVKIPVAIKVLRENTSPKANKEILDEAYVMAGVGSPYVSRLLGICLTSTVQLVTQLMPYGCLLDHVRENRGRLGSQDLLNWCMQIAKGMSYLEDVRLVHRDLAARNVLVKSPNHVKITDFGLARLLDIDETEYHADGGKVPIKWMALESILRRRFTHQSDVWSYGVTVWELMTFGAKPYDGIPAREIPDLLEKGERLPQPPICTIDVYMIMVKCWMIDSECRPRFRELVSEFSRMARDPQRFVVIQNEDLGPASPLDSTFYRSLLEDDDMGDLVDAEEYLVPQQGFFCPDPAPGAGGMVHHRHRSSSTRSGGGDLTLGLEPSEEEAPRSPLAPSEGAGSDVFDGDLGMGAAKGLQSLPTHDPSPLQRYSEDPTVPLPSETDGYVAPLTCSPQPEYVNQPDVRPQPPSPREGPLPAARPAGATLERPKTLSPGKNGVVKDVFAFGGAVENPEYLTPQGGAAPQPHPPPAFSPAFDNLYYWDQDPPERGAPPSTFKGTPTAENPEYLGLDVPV
Experiment [3] is described as follows: SK-BR-3 cell growth inhibitors, pilot screen, 24 h, human (AID 572;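 active = viability at or below 10% of carrier control in both of two separate runs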;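 also: compound exposure lasted between 18 and 24 h rather than exactly 24 h; 100% = carrier-treated control wells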). As to conditions: SK-BR-3 viability, CellTiter-Glo luminescence, at 10 µM, stronger effect = lower value.
The nature of experiment [4]: HUVEC growth inhibition – cell-based, human, primary screen (AID 575;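 active = viability at or below 30% in both replicate assays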;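 also: 100% = median of untreated cell wells with 0.1% DMSO on each plate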). As to conditions: HUVEC proliferation, CellTiter-Glo luminescence, 72 h; at 10 µM; stronger effect = lower value.
Experiment [5] is described as follows: growth inhibitors of H69AR lung tumor, primary screen, human, duplicate replicates (AID 580;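 active = viability at or under a set limit in both replicates, limit being median viability minus 3 SD, cut at about 48% in these data, passing the limit was not always enough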;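 also: 100% = mean luminescence of untreated wells and 0% = no signal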). Particulars: H69AR lung tumor cells viability, ATP luminescence, 72 h; at 10 µM; stronger effect = lower value.
Experiment [6] is described as follows: reversal of MRP1-mediated doxorubicin resistance, pilot screen, H69AR cells, doxorubicin co-treatment (AID 601;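 active = viability loss from added drug above about 55%, and viability with drug at most 40%, in both replicates, limit read from the data, passing the limit was not always enough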). Particulars: CellTiter-Glo, 72 h, at 10 µM; for differential viability (reversal): stronger effect = higher value.
A short description of experiment [7]: 384-well plate pilot, post-Golgi transport modulator project, inhibition of yeast transport mutant growth (AID 636; in the data active = inhibition above about 31%). Particulars: absorbance 615 nm, about 18 h, stronger effect = higher value.
Experiment [8] can be described thus: growth suppression of yeast trafficking mutant, preliminary HTS, modulators of trafficking downstream of Golgi apparatus project, 1536-format plate, OD 615 nm (AID 637; in the data active = inhibition above about 30%). Particulars: yeast transport mutant growth, absorbance 615 nm, 18 h; stronger effect = higher value.
Experiment [9] is described as follows: OD615 S. cerevisiae growth inhibition, permissive medium, pilot counter-assay, permissive growth control for S. cerevisiae lifespan shortening project (AID 705;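 active = growth inhibition above 25% in both replicates, a cutoff set 3 SD above the mean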). As to conditions: OD615, 24 h, at 10 µM, stronger effect = higher value.
Experiment [10] can be described thus: Restrictive medium S. cerevisiae growth inhibition, OD615, pilot screen of yeast lifespan reduction project, restrictive growth control (AID 706;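 active = growth inhibition above a set limit, 3 SD over mean compound inhibition, in both replicates, cut at about 43% in these data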;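 also: modified DeaD lifespan yeast strain shifted to restrictive glucose medium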). As to conditions: OD615, 48 h, at 10 µM, stronger effect = higher value.
Experiment [11] in a line: viability gain of MRP-1-high H69AR cells under doxorubicin, pilot screen, MRP-1 activator project, CellTiter-Glo, duplicate (AID 807;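 active = viability increase at or above a cutoff of the median across tested compounds plus 3 SD, cut at about 8.5% in these data, passing the limit was not always enough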;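 also: compound pretreatment 18-22 h then 72 h combined with doxorubicin; 0% = doxorubicin alone and 100% = vehicle without doxorubicin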). As to conditions: H69AR viability with doxorubicin, CellTiter-Glo luminescence; at 10 µM; stronger effect = higher value.
Experiment [12] is described as follows: growth suppression of beta-catenin knockout HCT116, pilot screen, human colon tumor cells (AID 823;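 active = cell viability at or below a set limit in both duplicate runs, the limit being the all-compound median minus 4 SD, cut at about 23% in these data, passing the limit was not always enough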;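 also: 0% = wells killed by 20 µM Hyamine and 100% = untreated DMSO cell wells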). Particulars: CellTiter-Glo, 60 h, at 10 µM, stronger effect = lower value.
A short description of experiment [13]: growth suppression of PTEN-deleted HCT116, pilot screen, cell-based, HCT116 clonal line, CellTiter-Glo (AID 824;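 active = viability at or below 27.92% in each of two runs, the all-compound median minus 4 SD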;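 also: 0% = 20 µM Hyamine control and 100% = vehicle cell control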). Particulars: 60 h, at 10 µM, stronger effect = lower value.
The nature of experiment [14]: inhibitors of the yeast RAM network, pilot screen, dse1pr::URA3 reporter, 5-FOA selection (AID 869;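 active = inhibition over a set limit, the all-compound mean plus 3 SD, in both replicate runs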;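 also: 0% = DMSO wells with no growth and 100% = 10 µM 1-NA-PP1 with full growth; RAM network block rescues cells from 5-FOA so hits raise OD615 growth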). Particulars: S. cerevisiae dse1pr::URA3 5-FOA growth, OD615, 2 d; at 10 µM; stronger effect = higher value; strain carries analog-sensitive mutant Cbk1 kinase.
The nature of experiment [15]: RAM signaling pathway blockade in yeast – S. cerevisiae, Pdr1DBD-CYC8 efflux-inhibited sensitized strain, primary screen (AID 1298).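 Also: 0% = DMSO untreated cells without growth and 100% = 10 µM 1-NA-PP1 full growth; higher means more yeast growth rescued from 5-FOA killing.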 As to conditions: S. cerevisiae cbk1-as DSE1-URA3 strain, 5-FOA growth OD615, 2 d; at 50 µM; stronger effect = higher value.
Where [16] appears, read: H69AR cells + 2 uM doxorubicin, measured here: viability with 2 uM doxorubicin, stronger effect = lower value.
[17] abbreviates: H69AR cells, compound alone cytotoxicity.

Inconclusive results are not listed. Activity calls are given as the source filed them.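 The calls were made as follows, unless noted: active = RAM network inhibition above 8.4% in each of two replicates, 3 SD over the compound average; inconclusive = above 8.4% inhibition in only one replicate; inactive = 8.4% inhibition or less in each replicate.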

As to `Cc1cccc(NC(=O)Nc2cccc(C#N)c2)n1`, the viability is 100% in experiment [1]; 100% (inactive) in experiment [3]; 63.2% (inactive) in experiment [4]; 84% (inactive) in experiment [5]; 87.5% in experiment [6] (setting [16]); 84% in experiment [6] (setting [17]). Also, the viability in experiment [12] was 43.5% (inactive); in [13], 46% (inactive). Also, in [2], the Her2 level was 66.5% (inactive). Moreover, the differential viability (reversal) in experiment [6] (H69AR cells + 2 uM doxorubicin) was -3.47% (inactive). Moreover, the inhibition in experiment [7] is 0.38% (inactive); in experiment [8], 3.67% (inactive); in experiment [14], 3.24% (inactive). For the same compound, the values for the growth inhibition in experiment [9] and in experiment [10] were -8.45% (inactive) and 0.81% (inactive), respectively. In addition, the viability increase in experiment [11] was -4.03% (inactive). Also, in experiment [15], the RAM network inhibition is 2.88% (inactive).

For the compound `CCCC(=O)Nc1nc2ccc(S(N)(=O)=O)cc2s1`, the viability in experiment [1] is 88%; in experiment [3], 88% (inactive); in experiment [4], 90% (inactive); in experiment [5] it was 106% (inactive); in experiment [6] (setting [16]) it was 71.4%; in experiment [6] (setting [17]), 106%. Moreover, the viability in experiment [12] is 99.4% (inactive); in [13], 90.5% (inactive). Moreover, in [2], the Her2 level is 98% (inactive). Moreover, the differential viability (reversal) in experiment [6] (H69AR cells + 2 uM doxorubicin) is 34.3% (inactive). Also, the inhibition in [7] is -3.33% (inactive); in [8], 6.33% (inactive); in [14], 0.465% (inactive). The growth inhibition is -4% (inactive) in experiment [9] and -0.595% (inactive) in experiment [10]. The viability increase in experiment [11] is -1.78% (inactive). The RAM network inhibition in [15] was -0.2% (inactive).

With `CCOc1ccc(OCCCCN(C)C)cc1`, the viability was 89% in [1]; 89% (inactive) in experiment [3]; 87.2% (inactive) in experiment [4]; 88.5% (inactive) in experiment [5]; 86.7% in experiment [6] (setting [16]); 88.5% in experiment [6] (setting [17]). The viability in experiment [12] was 96.8% (inactive); in [13], 93.5% (inactive). Moreover, the Her2 level in experiment [2] is 92.5% (inactive). Moreover, the differential viability (reversal) in experiment [6] (H69AR cells + 2 uM doxorubicin) was 1.8% (inactive). Further, the inhibition was -0.64% (inactive) in [7], 1.5% (inactive) in experiment [8] and 3.26% (inactive) in experiment [14]. In addition, the figures for the growth inhibition in [9] and in experiment [10] were -10% (inactive) and 3.69% (inactive), respectively. In addition, in experiment [11], the viability increase was -0.48% (inactive). Also, in experiment [15], the RAM network inhibition is 6.13% (inactive).

On to `Cc1cc(NC(=O)c2cccc(S(=O)(=O)N3CC(c4ccccc4)CC3=O)c2)no1` (stereo not drawn), for which the viability is 92% in experiment [1]; 92% (inactive) in experiment [3]; 98.8% (inactive) in experiment [4]; 97.6% (inactive) in experiment [5]; 91.3% in experiment [6] (setting [16]); 97.6% in experiment [6] (setting [17]). Further, the figures for the viability in [12] and in experiment [13] were 96.8% (inactive) and 90.5% (inactive), respectively. For the same compound, the Her2 level in experiment [2] is 97.5% (inactive). Moreover, in [6] (H69AR cells + 2 uM doxorubicin), the differential viability (reversal) was 6.25% (inactive). Further, the inhibition is -6.4% (inactive) in experiment [7], 3.33% (inactive) in experiment [8] and 1.83% (inactive) in [14]. Further, the growth inhibition in experiment [9] is -15.3% (inactive); in experiment [10], -8.59% (inactive). In experiment [11], the viability increase was 1.83% (inactive). Moreover, the RAM network inhibition in [15] was 5.71% (inactive).

On to `O=c1c2ccccc2nc2n1CCN2`, for which the viability was 84% in experiment [1]; 84% (inactive) in experiment [3]; 91.9% (inactive) in experiment [4]; 109% (inactive) in [5]; 83.3% in experiment [6] (setting [16]); 109% in experiment [6] (setting [17]). For the same compound, the results for the viability in [12] and in experiment [13] were 101% (inactive) and 104% (inactive), respectively. For the same compound, the Her2 level in [2] is 95.5% (inactive). Further, the differential viability (reversal) in experiment [6] (H69AR cells + 2 uM doxorubicin) was 26.2% (inactive). Further, the inhibition in [7] is -0.93% (inactive); in experiment [8], 5.16% (inactive); in [14] it was 1.84% (inactive). The growth inhibition in [9] is -3.22% (inactive); in experiment [10], -1.61% (inactive). For the same compound, in experiment [11], the viability increase is 0.22% (inactive). The RAM network inhibition in experiment [15] is -0.47% (inactive).

`O=C(Nc1ccccc1)C1=C(O)CC(c2ccoc2)CC1=Nc1ccccc1` (stereo not drawn): the viability in experiment [1] is 93%; in experiment [3], 93% (inactive); in experiment [4] it was 96.8% (inactive); in experiment [5], 73% (inactive); in experiment [6] (setting [16]) it was 79.7%; in experiment [6] (setting [17]), 73%. For the same compound, the viability is 69.6% (inactive) in experiment [12] and 70.3% (inactive) in [13]. Besides, in [2], the Her2 level is 91% (inactive). In addition, the differential viability (reversal) in experiment [6] (H69AR cells + 2 uM doxorubicin) was -6.7% (inactive). For the same compound, the inhibition in experiment [7] was 71.4% (active); in experiment [8] it was 4.59% (inactive); in [14], 1.05% (inactive). Moreover, the growth inhibition is -11.2% (inactive) in [9] and -4.9% (inactive) in experiment [10]. In experiment [11], the viability increase was -4.69% (inactive). In addition, the RAM network inhibition in [15] is 2.05% (inactive).

Consider `O=C(C1CCN(c2nnc(-n3cccc3)s2)CC1)N1CCc2ccccc2C1`, for which the viability in experiment [1] was 88%; in experiment [3], 88% (inactive); in [4], 58.6% (inactive); in [5], 77.9% (inactive); in experiment [6] (setting [16]), 76.1%; in [6] (setting [17]), 77.9%. The viability in experiment [12] was 97% (inactive); in [13], 94.1% (inactive). Also, the Her2 level in [2] is 93.5% (inactive). In addition, in experiment [6] (H69AR cells + 2 uM doxorubicin), the differential viability (reversal) was 1.77% (inactive). In addition, the inhibition in [7] is -0.26% (inactive); in experiment [8], -6% (inactive); in [14] it was 3.21% (inactive). Moreover, the results for the growth inhibition in [9] and in [10] were 1.58% (inactive) and 1.25% (inactive), respectively. Also, in experiment [11], the viability increase is -1.4% (inactive). The RAM network inhibition in experiment [15] was 6.43% (inactive).

As to `CCC(C)(C(=O)NC1CCCC1)N(Cc1cccs1)C(C)=O` (stereo not drawn), the viability was 120% in [1]; 120% (inactive) in experiment [3]; 102% (inactive) in experiment [4]; 96.9% (inactive) in experiment [5]; 90.2% in experiment [6] (setting [16]); 96.9% in [6] (setting [17]). The values for the viability in [12] and in experiment [13] were 108% (inactive) and 96.3% (inactive), respectively. In experiment [2], the Her2 level is 83.5% (inactive). Further, the differential viability (reversal) in [6] (H69AR cells + 2 uM doxorubicin) is 6.71% (inactive). Moreover, the figures for the inhibition in [7], in experiment [8] and in [14] were -9.04% (inactive), 5.08% (inactive) and 0.55% (inactive), respectively. For the same compound, the values for the growth inhibition in experiment [9] and in experiment [10] were -17.6% (inactive) and -23.3% (inactive), respectively. Moreover, the viability increase in experiment [11] was -0.17% (inactive). Moreover, the RAM network inhibition in [15] was 4.23% (inactive).

On to `Brc1ccccc1-c1nc(-c2ccccc2)no1`, for which the viability in experiment [1] is 88%; in experiment [3], 88% (inactive); in experiment [4], 89.1% (inactive); in experiment [5], 74.3% (inactive); in [6] (setting [16]), 83.3%; in [6] (setting [17]), 74.3%. For the same compound, the viability in experiment [12] is 72% (inactive); in experiment [13] it was 70.6% (inactive). Besides, the Her2 level in [2] was 84.5% (inactive). Besides, the differential viability (reversal) in experiment [6] (H69AR cells + 2 uM doxorubicin) was -8.99% (inactive). Further, the inhibition in experiment [7] was -2.6% (inactive); in [8], -8% (inactive); in [14], 0.565% (inactive). For the same compound, the growth inhibition in [9] is -7.54% (inactive); in [10] it was 8.43% (inactive). Also, the viability increase in experiment [11] was -5.68% (inactive). Also, in experiment [15], the RAM network inhibition was 3.53% (inactive).
